# In publication PMC7862700, “An all-to-all approach to the identification of sequence-specific readers for epigenetic DNA modifications on cytosine”:
# Experiments:
# Test in all cases: DAPPL (digital affinity profiling via proximity ligation, sequencing); 10 mM Tris-HCl pH 7.5, 50 mM NaCl, 1 mM DTT, 4% glycerol, room temperature, 30 min; GST-TFs on glutathione beads, 16-mer random dsDNA library, 0.1% formaldehyde crosslink after washing; high values mean tight binding
# [1] = target: T1, FLI1 (Homo sapiens, UniProt Q01543 1-452); settings: protein: recombinant; tags: N-terminal GST; dsDNA, one strand shown
# T1 sequence: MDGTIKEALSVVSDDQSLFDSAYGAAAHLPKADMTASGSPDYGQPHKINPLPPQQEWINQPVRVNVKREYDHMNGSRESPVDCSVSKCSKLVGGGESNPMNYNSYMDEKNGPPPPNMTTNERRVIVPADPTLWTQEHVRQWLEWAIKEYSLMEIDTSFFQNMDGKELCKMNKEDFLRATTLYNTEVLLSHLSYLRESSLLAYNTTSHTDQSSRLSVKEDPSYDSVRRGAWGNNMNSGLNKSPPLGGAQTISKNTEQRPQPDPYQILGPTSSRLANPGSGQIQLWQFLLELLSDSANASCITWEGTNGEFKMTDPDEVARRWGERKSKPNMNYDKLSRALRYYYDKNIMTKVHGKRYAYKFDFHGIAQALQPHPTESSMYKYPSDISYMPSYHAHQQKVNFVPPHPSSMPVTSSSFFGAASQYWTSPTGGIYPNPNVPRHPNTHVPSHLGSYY
# Outline: (§1)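 Binding signal is given per hexamer as its read frequency for a factor divided by its frequency in the tag-only sample. GST-fused human transcription factors were expressed in yeast, captured on glutathione beads, barcoded with DNA and pooled with that sample, then incubated with 200 nmole of a 16-mer random double-stranded DNA library in Tris/NaCl/DTT/glycerol buffer for 30 min at room temperature. The pools were then washed, crosslinked, proximity-ligated, amplified by PCR and sequenced on an Illumina NextSeq500.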
# [2] = target: T2, ELK1 (Homo sapiens, UniProt P19419 1-428); settings: protein: recombinant; tags: N-terminal GST; dsDNA, one strand shown
# T2 sequence: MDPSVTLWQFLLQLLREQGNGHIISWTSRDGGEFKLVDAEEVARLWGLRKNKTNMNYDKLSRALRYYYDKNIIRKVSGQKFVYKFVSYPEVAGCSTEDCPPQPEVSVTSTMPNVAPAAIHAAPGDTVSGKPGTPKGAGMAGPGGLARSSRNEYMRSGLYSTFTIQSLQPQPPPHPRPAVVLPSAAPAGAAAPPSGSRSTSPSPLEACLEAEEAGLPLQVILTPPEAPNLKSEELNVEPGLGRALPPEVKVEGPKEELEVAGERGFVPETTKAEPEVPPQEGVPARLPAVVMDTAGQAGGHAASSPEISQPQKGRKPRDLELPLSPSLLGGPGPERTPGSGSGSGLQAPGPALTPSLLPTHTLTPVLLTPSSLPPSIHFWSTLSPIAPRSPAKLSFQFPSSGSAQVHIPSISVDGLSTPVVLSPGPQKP
# Outline: as §1
# [3] = target: T3, GABPA (Homo sapiens, UniProt Q06546 1-454); settings: protein: recombinant; tags: N-terminal GST; dsDNA, one strand shown
# T3 sequence: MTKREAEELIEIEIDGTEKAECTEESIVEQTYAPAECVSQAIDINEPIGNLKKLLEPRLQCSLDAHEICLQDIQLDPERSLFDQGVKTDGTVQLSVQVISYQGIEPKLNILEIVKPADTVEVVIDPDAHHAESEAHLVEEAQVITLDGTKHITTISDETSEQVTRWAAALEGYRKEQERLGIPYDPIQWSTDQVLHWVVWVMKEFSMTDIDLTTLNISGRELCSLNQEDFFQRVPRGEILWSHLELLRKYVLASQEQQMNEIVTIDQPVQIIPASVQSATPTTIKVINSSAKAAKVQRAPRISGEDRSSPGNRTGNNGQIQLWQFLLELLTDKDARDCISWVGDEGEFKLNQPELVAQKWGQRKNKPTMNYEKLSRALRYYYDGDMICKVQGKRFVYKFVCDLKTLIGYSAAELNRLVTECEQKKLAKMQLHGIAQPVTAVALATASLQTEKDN
# Outline: as §1
# [4] = target: T4, ERG (Homo sapiens, UniProt P11308 1-479); settings: protein: recombinant; tags: N-terminal GST; dsDNA, one strand shown
# T4 sequence: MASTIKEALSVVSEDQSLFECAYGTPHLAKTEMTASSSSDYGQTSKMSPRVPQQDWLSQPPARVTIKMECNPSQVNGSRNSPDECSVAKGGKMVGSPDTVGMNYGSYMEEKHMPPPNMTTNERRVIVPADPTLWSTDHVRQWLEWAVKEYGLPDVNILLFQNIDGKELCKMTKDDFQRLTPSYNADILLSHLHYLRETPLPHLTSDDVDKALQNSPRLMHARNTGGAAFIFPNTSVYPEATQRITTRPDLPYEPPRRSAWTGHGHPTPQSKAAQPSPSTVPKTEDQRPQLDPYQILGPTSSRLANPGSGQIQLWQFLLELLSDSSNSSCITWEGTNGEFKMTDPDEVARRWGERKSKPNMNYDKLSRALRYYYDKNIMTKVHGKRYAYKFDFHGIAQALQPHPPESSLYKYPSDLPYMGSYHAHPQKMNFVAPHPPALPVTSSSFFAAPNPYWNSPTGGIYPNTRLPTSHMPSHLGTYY
# Outline: as §1
# [5] = target: ELF1 (Homo sapiens, UniProt P32519 1-619); settings: protein: recombinant; tags: N-terminal GST; dsDNA, one strand shown
# Chain of ELF1 (P32519 whole entry): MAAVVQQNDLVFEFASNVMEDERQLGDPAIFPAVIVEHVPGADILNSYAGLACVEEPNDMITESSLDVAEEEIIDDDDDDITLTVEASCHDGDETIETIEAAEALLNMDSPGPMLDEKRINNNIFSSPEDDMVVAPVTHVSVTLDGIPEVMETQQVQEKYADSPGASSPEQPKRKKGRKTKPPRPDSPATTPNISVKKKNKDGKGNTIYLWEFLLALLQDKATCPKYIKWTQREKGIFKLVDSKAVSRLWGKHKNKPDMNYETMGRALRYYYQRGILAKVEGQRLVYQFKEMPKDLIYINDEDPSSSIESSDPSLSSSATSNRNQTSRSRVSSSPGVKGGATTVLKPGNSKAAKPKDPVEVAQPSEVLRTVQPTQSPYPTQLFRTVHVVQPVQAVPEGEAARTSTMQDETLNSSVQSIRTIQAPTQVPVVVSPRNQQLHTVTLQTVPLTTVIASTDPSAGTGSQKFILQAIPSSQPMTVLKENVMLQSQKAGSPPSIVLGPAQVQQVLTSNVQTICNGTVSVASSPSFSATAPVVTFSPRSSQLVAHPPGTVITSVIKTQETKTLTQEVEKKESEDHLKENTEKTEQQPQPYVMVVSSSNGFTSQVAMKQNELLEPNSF
# Outline: as §1
# [6] = target: T5, EHF (Homo sapiens, UniProt Q9NZC4 1-300); settings: protein: recombinant; tags: N-terminal GST; dsDNA, one strand shown
# T5 sequence: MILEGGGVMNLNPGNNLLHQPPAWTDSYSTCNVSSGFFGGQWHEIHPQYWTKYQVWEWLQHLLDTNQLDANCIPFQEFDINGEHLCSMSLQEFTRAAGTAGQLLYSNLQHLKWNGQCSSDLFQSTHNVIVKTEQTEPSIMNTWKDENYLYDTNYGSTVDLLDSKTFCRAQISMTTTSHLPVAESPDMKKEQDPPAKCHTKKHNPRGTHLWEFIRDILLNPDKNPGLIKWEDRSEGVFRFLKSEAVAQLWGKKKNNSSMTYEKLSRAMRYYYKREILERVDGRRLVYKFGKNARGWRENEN
# Outline: as §1
# [7] = target: SPI1 (Homo sapiens, UniProt P17947 1-270); settings: protein: recombinant; tags: N-terminal GST; dsDNA, one strand shown
# Outline: as §1
# [8] = target: SPIB (Homo sapiens, UniProt Q01892 1-262); settings: protein: recombinant; tags: N-terminal GST; dsDNA, one strand shown
# Chain of SPIB (Q01892 whole entry): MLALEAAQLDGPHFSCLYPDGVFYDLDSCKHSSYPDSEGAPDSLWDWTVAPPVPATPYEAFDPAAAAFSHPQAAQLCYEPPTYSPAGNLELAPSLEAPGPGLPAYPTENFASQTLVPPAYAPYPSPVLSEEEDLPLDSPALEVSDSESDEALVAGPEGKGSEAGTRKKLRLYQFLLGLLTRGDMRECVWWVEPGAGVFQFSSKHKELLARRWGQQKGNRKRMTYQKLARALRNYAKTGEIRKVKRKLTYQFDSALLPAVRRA
# Outline: as §1
# [9] = target: T6, ELK3 (Homo sapiens, UniProt P41970 1-407); settings: protein: recombinant; tags: N-terminal GST; dsDNA, one strand shown
# T6 sequence: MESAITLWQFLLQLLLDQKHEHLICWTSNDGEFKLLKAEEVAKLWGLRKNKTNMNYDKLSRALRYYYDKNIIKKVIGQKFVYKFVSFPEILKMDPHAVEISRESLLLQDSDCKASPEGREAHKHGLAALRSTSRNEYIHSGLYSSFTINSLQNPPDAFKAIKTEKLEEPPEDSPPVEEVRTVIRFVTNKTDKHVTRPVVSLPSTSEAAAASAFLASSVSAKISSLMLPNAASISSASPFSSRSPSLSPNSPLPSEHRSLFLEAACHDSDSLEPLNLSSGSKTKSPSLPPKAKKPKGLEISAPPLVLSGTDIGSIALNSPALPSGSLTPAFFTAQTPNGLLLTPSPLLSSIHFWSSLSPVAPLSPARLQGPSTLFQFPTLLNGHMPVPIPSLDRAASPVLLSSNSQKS
# Outline: as §1
# [10] = target: T7, FEV (Homo sapiens, UniProt Q99581 1-238); settings: protein: recombinant; tags: N-terminal GST; dsDNA, one strand shown
# T7 sequence: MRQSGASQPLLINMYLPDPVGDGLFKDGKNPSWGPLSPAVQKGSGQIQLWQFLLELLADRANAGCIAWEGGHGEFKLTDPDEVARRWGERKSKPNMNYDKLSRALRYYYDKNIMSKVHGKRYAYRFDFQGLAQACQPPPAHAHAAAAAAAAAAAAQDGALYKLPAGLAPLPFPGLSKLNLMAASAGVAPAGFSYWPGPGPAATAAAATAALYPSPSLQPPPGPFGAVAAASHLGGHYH
# Outline: as §1
# [11] = target: ETV5 (Homo sapiens, UniProt P41161 1-510); settings: protein: recombinant; tags: N-terminal GST; dsDNA, one strand shown
# Chain of ETV5 (P41161 whole entry): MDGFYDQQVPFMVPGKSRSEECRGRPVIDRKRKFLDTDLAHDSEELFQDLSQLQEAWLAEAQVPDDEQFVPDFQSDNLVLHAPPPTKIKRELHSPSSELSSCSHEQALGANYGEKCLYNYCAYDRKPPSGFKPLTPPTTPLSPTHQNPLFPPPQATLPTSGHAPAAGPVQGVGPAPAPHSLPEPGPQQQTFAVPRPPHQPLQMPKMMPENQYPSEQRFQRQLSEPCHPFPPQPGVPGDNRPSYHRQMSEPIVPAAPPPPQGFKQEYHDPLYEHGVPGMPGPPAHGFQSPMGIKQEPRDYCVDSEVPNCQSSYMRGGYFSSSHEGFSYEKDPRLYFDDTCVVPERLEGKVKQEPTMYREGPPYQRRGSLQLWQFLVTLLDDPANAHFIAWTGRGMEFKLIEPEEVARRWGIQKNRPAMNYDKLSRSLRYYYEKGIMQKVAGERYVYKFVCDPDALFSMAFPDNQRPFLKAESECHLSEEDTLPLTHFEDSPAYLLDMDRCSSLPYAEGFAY
# Outline: as §1
# [12] = target: HSF1 (Homo sapiens, UniProt Q00613 1-529); settings: protein: recombinant; tags: N-terminal GST; chain copies: 3; dsDNA, one strand shown
# Chain of HSF1 (Q00613 whole entry): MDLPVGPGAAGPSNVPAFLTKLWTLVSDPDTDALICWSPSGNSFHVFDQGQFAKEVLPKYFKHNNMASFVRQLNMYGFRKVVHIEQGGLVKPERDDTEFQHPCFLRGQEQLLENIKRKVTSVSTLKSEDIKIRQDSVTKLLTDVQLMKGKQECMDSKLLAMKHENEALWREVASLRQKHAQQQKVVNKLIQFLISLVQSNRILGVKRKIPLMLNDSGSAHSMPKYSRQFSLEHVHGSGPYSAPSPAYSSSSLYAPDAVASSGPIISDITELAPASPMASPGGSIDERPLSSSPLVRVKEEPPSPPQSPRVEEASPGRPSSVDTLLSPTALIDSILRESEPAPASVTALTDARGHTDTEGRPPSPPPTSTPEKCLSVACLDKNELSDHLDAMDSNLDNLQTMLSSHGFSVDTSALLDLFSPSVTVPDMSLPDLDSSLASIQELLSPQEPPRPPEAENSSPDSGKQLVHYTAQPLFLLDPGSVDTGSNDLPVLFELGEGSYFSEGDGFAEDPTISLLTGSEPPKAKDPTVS
# Outline: as §1
# [13] = target: T8, SPIC (Homo sapiens, UniProt Q8N5J4 1-248); settings: protein: recombinant; tags: N-terminal GST; dsDNA, one strand shown
# T8 sequence: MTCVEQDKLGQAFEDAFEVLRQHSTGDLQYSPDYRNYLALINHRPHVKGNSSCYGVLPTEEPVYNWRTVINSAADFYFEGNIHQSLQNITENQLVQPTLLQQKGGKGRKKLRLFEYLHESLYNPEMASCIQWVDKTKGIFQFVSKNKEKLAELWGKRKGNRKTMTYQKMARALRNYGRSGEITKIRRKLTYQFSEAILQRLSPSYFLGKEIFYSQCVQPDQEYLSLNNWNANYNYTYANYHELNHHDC
# Outline: as §1
# [14] = target: ELF4 (Homo sapiens, UniProt Q99607 1-663); settings: protein: recombinant; tags: N-terminal GST; dsDNA, one strand shown
# Chain of ELF4 (Q99607 whole entry): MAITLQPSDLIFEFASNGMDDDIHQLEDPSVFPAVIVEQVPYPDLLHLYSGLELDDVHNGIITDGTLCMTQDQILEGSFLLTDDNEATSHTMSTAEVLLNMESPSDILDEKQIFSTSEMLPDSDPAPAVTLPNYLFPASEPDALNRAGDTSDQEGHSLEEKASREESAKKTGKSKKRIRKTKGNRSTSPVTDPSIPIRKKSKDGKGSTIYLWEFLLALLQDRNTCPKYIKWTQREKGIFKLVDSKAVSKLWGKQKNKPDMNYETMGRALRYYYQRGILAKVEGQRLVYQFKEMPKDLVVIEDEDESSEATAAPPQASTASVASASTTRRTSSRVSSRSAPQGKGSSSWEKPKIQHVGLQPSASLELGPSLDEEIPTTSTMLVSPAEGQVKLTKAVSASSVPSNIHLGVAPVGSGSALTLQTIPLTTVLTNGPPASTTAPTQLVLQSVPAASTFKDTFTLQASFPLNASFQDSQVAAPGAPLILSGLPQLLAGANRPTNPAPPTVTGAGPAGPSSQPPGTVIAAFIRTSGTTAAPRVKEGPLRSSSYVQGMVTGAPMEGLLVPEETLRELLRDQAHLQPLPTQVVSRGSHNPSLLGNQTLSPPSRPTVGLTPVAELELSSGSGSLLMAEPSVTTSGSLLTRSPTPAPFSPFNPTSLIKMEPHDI
# Outline: as §1
# [15] = target: T9, ELK4 (Homo sapiens, UniProt P28324-2 1-405); settings: protein: recombinant; tags: N-terminal GST; dsDNA, one strand shown
# T9 sequence: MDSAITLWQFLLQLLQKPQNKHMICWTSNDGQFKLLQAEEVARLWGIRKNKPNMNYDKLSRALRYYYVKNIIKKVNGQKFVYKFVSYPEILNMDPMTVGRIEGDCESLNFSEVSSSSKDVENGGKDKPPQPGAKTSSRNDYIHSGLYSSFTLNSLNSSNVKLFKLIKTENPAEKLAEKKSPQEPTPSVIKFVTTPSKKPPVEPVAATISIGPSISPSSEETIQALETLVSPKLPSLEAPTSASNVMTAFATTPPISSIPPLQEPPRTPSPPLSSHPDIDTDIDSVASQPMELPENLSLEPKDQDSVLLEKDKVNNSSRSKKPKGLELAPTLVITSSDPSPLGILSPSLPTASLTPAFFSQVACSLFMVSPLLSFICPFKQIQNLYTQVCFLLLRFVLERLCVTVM
# Outline: as §1
# [16] = target: T10, ETV2 (Homo sapiens, UniProt O00321 1-342); settings: protein: recombinant; tags: N-terminal GST; dsDNA, one strand shown
# T10 sequence: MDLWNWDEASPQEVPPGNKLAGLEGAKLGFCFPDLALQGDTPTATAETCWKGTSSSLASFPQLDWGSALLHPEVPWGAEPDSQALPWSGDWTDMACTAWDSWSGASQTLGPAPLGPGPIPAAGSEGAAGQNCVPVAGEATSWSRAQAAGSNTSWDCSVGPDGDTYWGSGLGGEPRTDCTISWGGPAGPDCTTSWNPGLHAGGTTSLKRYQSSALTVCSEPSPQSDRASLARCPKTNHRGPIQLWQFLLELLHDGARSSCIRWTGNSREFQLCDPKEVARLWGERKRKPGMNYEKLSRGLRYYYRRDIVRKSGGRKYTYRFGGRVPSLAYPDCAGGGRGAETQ
# Outline: as §1
# [17] = target: T11, ELF3 (Homo sapiens, UniProt P78545 1-371); settings: protein: recombinant; tags: N-terminal GST; dsDNA, one strand shown
# T11 sequence: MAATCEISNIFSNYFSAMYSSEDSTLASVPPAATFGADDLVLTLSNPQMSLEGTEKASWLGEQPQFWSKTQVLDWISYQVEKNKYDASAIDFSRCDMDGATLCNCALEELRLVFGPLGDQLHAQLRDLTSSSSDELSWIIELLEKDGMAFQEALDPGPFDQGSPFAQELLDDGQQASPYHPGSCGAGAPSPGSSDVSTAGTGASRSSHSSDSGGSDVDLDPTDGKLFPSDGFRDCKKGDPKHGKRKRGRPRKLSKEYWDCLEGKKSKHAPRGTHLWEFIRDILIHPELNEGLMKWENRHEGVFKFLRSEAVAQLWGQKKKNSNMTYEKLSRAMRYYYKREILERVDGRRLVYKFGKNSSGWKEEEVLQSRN
# Outline: as §1
# [18] = target: CRX (Homo sapiens, UniProt O43186 1-299); settings: protein: recombinant; tags: N-terminal GST; dsDNA, one strand shown
# Chain of CRX (O43186 whole entry): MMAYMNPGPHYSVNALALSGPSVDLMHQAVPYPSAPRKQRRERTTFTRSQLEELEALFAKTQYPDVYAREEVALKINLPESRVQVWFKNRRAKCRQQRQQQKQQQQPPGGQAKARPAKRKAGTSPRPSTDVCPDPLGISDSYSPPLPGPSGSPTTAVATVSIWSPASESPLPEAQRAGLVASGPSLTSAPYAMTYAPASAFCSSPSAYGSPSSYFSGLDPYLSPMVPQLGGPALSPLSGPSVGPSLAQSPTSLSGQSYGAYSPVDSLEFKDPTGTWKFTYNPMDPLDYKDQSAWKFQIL
# Outline: as §1
# [19] = target: ETV1 (Homo sapiens, UniProt P50549 1-477); settings: protein: recombinant; tags: N-terminal GST; dsDNA, one strand shown
# Chain of ETV1 (P50549 whole entry): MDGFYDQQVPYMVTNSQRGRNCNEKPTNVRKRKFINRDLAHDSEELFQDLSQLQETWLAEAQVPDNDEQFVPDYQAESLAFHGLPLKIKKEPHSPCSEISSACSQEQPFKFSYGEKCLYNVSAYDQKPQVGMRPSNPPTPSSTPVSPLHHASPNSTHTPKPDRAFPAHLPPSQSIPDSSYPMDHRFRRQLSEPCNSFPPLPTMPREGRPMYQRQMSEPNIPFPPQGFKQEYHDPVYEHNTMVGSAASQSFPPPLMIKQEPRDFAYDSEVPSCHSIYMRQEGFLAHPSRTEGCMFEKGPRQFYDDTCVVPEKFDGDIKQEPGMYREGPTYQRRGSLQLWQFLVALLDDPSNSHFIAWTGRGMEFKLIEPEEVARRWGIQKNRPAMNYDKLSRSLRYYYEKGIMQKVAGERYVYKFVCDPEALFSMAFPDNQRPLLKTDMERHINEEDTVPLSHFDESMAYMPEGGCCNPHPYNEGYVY
# Outline: as §1
sequence,measurement,setting,value
GCTCAA,binding signal,[1],"1.05 fold enrichment (6-mer frequency, TF over GST control)"
same,binding signal,[2],"1.1 fold enrichment (6-mer frequency, TF over GST control)"
same,binding signal,[3],"1.05 fold enrichment (6-mer frequency, TF over GST control)"
same,binding signal,[4],"1.15 fold enrichment (6-mer frequency, TF over GST control)"
same,binding signal,[5],"1.09 fold enrichment (6-mer frequency, TF over GST control)"
same,binding signal,[6],"1.13 fold enrichment (6-mer frequency, TF over GST control)"
same,binding signal,[7],"1.09 fold enrichment (6-mer frequency, TF over GST control)"
same,binding signal,[8],"1.1 fold enrichment (6-mer frequency, TF over GST control)"
same,binding signal,[9],"1.01 fold enrichment (6-mer frequency, TF over GST control)"
same,binding signal,[10],"1.07 fold enrichment (6-mer frequency, TF over GST control)"
same,binding signal,[11],"1.12 fold enrichment (6-mer frequency, TF over GST control)"
same,binding signal,[12],"1.16 fold enrichment (6-mer frequency, TF over GST control)"
same,binding signal,[13],"1.19 fold enrichment (6-mer frequency, TF over GST control)"
same,binding signal,[14],"1.16 fold enrichment (6-mer frequency, TF over GST control)"
same,binding signal,[15],"1.03 fold enrichment (6-mer frequency, TF over GST control)"
same,binding signal,[16],"1.1 fold enrichment (6-mer frequency, TF over GST control)"
same,binding signal,[17],"1.11 fold enrichment (6-mer frequency, TF over GST control)"
same,binding signal,[18],"1.31 fold enrichment (6-mer frequency, TF over GST control)"
same,binding signal,[19],"1.1 fold enrichment (6-mer frequency, TF over GST control)"
